Several values for one entry are separate records, joined by “and”; a condition that tells them apart may be missing. Equal values may be shown once. Results filed as inconclusive are left out. A number with no mark means an inactive call. Activity calls are given as the source filed them. Unless noted, the call rests on the fitted dose curve; in most records, active means well fitted curve in the direction sought with a large enough effect in the repeat runs; inconclusive means weak or mixed curves; inactive means no such curve, though single readings can be large; an effect the other way counts as inactive or inconclusive.
Columns and labels:
[1] = qHTS assay to identify small molecule agonists of the RXR signaling pathway - cell viability counter screen (AID 1159529); further: nearly all actives have a fitted effect of over 50% in size; further: potency means the concentration at half of the fitted maximal effect
Outline: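 Cell viability is measured by CellTiter-Glo luminescence, 30 min at room temperature, in wells already read for beta-lactamase. Engineered HEK 293T cells (RXR-alpha-UAS-bla) are dosed 16 hr at 37 C. Tetraoctyl ammonium bromide serves as positive control.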

[2] = qHTS assay to identify small molecule antagonists of the retinoic acid receptor (RAR) signaling pathway (AID 1159552; further: nearly all actives have a fitted effect of over 50% in size; further: potency means the concentration at half of the fitted maximal effect)
Outline: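 Quantitative HTS in C3RL4 RARE-luciferase reporter cells. Compounds were added with 1 uM (final) retinol; luminescence was read after 6 hr.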

[3] = qHTS assay to identify small molecule agonists of the retinoic acid receptor (RAR) signaling pathway (AID 1159553); further: potency means the concentration at half of the fitted maximal effect; on activation: on the % scale 0 is the no-effect control and ±100 the full control effect
Outline: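 Compounds dissolved in DMSO were pinned onto C3RL4 cells seeded the previous day, and plates were held 6 hr at 37 C. RARE-driven luciferase output was then read by luminescence.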

[4] = qHTS assay to identify small molecule antagonists of the estrogen related receptor (ERR) signaling pathway from Tox21 library - cell viability counter screen (AID 1224834); further: nearly all actives have a fitted effect of over 30% in size; further: potency means the concentration at half of the fitted maximal effect
Outline: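 In this quantitative HTS format, ERR cells receive compounds in DMSO and are incubated for 17.5 h at 37 C. Live-cell protease activity is then detected with CellTiter-Fluor.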

[5] = biological target: Luciferin 4-monooxygenase (Photinus pyralis) (UniProt P08659); test: qHTS assay to identify small molecule inhibitors of firefly luciferase (AID 1224835); further: nearly all actives have a fitted effect of over 25% in size; further: potency means the concentration at half of the fitted maximal effect
Sequence of Luciferin 4-monooxygenase (Photinus pyralis) (P08659 whole entry, looked up): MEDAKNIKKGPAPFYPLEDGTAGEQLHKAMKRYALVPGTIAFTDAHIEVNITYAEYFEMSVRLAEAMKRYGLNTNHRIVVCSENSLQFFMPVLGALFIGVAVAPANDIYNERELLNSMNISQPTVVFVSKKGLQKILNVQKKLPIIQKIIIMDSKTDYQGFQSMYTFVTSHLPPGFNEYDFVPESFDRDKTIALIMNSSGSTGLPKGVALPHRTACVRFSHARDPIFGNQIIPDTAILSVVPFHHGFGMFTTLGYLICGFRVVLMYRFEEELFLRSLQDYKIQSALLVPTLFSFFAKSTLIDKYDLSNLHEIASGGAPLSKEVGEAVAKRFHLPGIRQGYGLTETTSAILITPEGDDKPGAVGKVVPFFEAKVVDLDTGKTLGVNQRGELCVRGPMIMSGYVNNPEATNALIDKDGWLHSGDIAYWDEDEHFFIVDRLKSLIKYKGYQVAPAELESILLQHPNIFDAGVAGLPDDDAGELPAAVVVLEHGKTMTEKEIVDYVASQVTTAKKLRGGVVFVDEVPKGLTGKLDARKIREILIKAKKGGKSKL
Outline: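 Biochemical qHTS: compounds run as interplate titrations against purified firefly enzyme, with D-luciferin and ATP each at its KM concentration. Light output recorded by CCD imaging.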

[6] = qHTS assay to identify small molecule agonists of the constitutive androstane receptor (CAR) signaling pathway - cell viability counter screen (AID 1224836); further: nearly all actives have a fitted effect of over 45% in size; further: potency means the concentration at half of the fitted maximal effect
Outline: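 Counter screen multiplexed with the CAR reporter readout: HepG2 cells co-transfected with hCAR and the CYP2B6-2.2kb construct receive a 15-concentration compound series and 0.75 uM PK11195 (final), then CellTiter-Fluor fluorescence is read after 23 h.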

[7] = biological target: Nuclear receptor subfamily 1 group I member 3 (Homo sapiens) (UniProt Q14994); test: qHTS assay to identify small molecule antagonists of the constitutive androstane receptor (CAR) signaling pathway (AID 1224838); further: nearly all actives have a fitted effect of over 40% in size; further: potency means the concentration at half of the fitted maximal effect
Sequence of Nuclear receptor subfamily 1 group I member 3 (Homo sapiens) (Q14994 whole entry, looked up): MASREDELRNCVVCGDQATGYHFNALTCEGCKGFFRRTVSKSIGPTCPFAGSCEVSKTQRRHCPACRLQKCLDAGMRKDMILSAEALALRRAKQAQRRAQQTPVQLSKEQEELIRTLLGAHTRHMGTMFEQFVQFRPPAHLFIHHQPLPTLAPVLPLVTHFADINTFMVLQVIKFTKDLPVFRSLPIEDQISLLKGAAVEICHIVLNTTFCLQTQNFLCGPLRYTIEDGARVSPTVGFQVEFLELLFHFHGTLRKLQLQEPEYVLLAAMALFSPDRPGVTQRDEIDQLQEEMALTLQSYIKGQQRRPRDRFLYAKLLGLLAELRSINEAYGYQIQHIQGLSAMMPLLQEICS
Outline: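 CITCO-stimulated (50 nM final) HepG2 cells stably transfected with hCAR and CYP2B6-2.2kb luciferase were exposed to compounds at 15 concentrations for 24 h at 37 C/5% CO2. A luciferase reagent was added and luminescence recorded after 30 min.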

[8] = biological target: Nuclear receptor subfamily 1 group I member 3 (Homo sapiens) (UniProt Q14994); test: qHTS assay to identify small molecule agonists of the constitutive androstane receptor (CAR) signaling pathway (AID 1224839); further: nearly all actives have a fitted effect of over 15% in size; further: potency means the concentration at half of the fitted maximal effect
Outline: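 A 15-concentration quantitative screen uses HepG2 cells co-transfected stably with human CAR and CYP2B6-2.2kb reporter. Treatment lasts 24 h with 0.75 uM PK11195 final present; ONE-Glo luminescence is the signal.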

[9] = qHTS assay to identify small molecule antagonists of the constitutive androstane receptor (CAR) signaling pathway - cell viability counter screen (AID 1224837); further: nearly all actives have a fitted effect of over 45% in size; further: potency means the concentration at half of the fitted maximal effect
Outline: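 In quantitative HTS format, compounds at 15 concentrations were applied to HepG2 cells double-transfected with hCAR and CYP2B6-2.2kb under 50 nM CITCO stimulation; live-cell protease activity was read after 23 hr via CellTiter-Fluor.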

[10] = qHTS assay to identify small molecule agonists of the estrogen related receptor signaling pathway with the pleiotropic PPARgamma coactivator (PGC) from Tox21 10K library (AID 1224842); further: on the % scale 0 is the no-effect control and ±100 the full control effect; nearly all actives have a fitted effect of over 15% in size
Outline: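 PGC/ERR reporter cell line, 2,000 cells per well, incubated 6 h at 37 C before 23 nL compound in DMSO was added. After 18 h at 37 C, One-Glo luminescence read following 30 min at room temperature.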

[11] = qHTS assay to identify small molecule antagonists of the estrogen related receptor signaling pathway with the pleiotropic PPARgamma coactivator (PGC) from Tox21 10K library - cell viability counter screen (AID 1224840; active means well fitted cell-killing curve with a large enough effect in the repeat runs, not every such curve was filed as active; further: nearly all actives have a fitted effect of over 40% in size; further: potency means the concentration at half of the fitted maximal effect)
Outline: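 Viability counter screen, PGC/ERR cells: 17.5 h compound exposure at 37 C, CellTiter-Fluor fluorescence endpoint.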

[12] = qHTS assay to identify small molecule antagonists of the estrogen related receptor signaling pathway with the pleiotropic PPARgamma coactivator (PGC) from Tox21 10K library (AID 1224841; call rule not given here; further: potency means the concentration at half of the fitted maximal effect; actives are mostly falling curves and most rising ones were filed inactive; nearly all actives have a fitted effect of over 50% in size)
Outline: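 In the PGC/ERR line, DMSO solutions of test chemicals are pin-delivered to 2,000 cells/well six hours after dispensing. Following eighteen hours' incubation, One-Glo reagent is added and luminescence recorded.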

[13] = biological target: Thyrotropin receptor (Homo sapiens) (UniProt P16473); test: qHTS assay to identify small molecule agonists of the thyroid stimulating hormone receptor (TSHR) signaling pathway (AID 1224843; calls by dose curve; further: nearly all actives have a fitted effect of over 45% in size; further: potency means the concentration at half of the fitted maximal effect)
Sequence of Thyrotropin receptor (Homo sapiens) (P16473 whole entry, looked up): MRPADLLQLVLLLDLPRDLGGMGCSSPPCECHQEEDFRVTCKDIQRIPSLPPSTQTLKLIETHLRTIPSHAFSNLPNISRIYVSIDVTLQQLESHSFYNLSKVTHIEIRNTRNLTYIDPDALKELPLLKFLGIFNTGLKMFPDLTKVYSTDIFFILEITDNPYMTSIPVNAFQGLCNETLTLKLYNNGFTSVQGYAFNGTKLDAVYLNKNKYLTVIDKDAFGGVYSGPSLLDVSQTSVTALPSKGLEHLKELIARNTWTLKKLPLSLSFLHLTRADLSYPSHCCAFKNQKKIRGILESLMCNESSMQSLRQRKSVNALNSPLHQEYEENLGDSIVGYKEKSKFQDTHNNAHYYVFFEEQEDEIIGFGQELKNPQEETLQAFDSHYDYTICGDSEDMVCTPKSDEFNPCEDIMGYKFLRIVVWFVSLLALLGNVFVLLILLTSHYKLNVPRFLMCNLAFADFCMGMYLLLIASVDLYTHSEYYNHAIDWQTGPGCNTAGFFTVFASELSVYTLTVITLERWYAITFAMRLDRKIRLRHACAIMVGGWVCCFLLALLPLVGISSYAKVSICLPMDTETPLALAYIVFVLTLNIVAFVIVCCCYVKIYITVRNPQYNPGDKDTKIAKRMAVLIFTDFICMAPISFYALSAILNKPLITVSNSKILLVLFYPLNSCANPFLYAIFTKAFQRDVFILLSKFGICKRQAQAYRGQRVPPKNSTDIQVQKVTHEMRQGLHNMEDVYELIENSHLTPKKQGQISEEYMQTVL
Outline: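 Agonist-mode screen: TSHR HEK293 cells received test chemicals for half an hour at room temperature, then HTRF cAMP detection reagents for one hour prior to fluorescence measurement. Each chemical ran as a 15-concentration series, triplicated.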

[14] = qHTS assay to identify small molecule antagonists of the retinoid acid receptor (RAR) signaling pathway - cell viability counter screen (AID 1159551); further: on the % scale 0 is the no-effect control and ±100 the full control effect; nearly all actives have a fitted effect of over 35% in size
Outline: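 Viability of C3RL4 cells is quantified from ATP by luminescence after 6 h treatment at 37 C with compounds and 1 uM retinol.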

[15] = qHTS assay to identify small molecule agonists of the estrogen related receptor (ERR) signaling pathway (AID 1224820); further: on the % scale 0 is the no-effect control and ±100 the full control effect
Outline: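 An ERR cell line provided by NTP was seeded at 2,000 cells per well and allowed to settle for 6 h before compounds in DMSO were added. After 18 h at 37 C, luciferase activity was measured by One-Glo luminescence.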

[16] = tested on: estrogen-related receptor alpha (ERRalpha) with PGC-1alpha coactivator, human; test: qHTS assay to identify small molecule antagonists of the estrogen related receptor signaling pathway with the pleiotropic PPARgamma coactivator (PGC) (AID 1224821; calls by dose curve;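 further: series mostly up to about 46 µM; on the % scale 0 is the no-effect control and ±100 the full control effect; lower luminescence signal means antagonism of PGC/ERR signalling; nearly all actives have a fitted effect of over 50% in size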)
Outline: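 A PGC/ERR cell line supplied by NTP is seeded, allowed 6 h at 37 C, and treated with test compounds in DMSO for 18 h. Signal is then measured as luciferase luminescence using One-Glo.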

[17] = qHTS assay to identify small molecule antagonists of the estrogen related receptor signaling pathway with the pleiotropic PPARgamma coactivator (PGC) cell viability counter screen (AID 1224822; further: series mostly up to about 46 µM; on the % scale 0 is the no-effect control and ±100 the full control effect)
Outline: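 Viable cell signal (CellTiter-Fluor, 30 min, 37 C/5% CO2) was measured in PGC/ERR cells after a 17.5 h compound incubation.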

[18] = qHTS assay to identify small molecule agonists of the estrogen related receptor signaling pathway with the pleiotropic PPARgamma coactivator (PGC) (AID 1224823); further: on the % scale 0 is the no-effect control and ±100 the full control effect
Outline: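 Compounds dissolved in DMSO are added by pin tool to PGC/ERR cells that have settled for 6 h, and incubation continues 18 h at 37 C. Reporter output is measured as One-Glo luminescence.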

CCCCCCCCCOC(=O)c1ccc(O)cc1
Potency [1]: 24.2 µM (active) | Potency [2]: inactive | Potency [3]: inactive | Potency [4]: 53.7 µM (active) | Potency [5]: 70 µM (active) | Potency [6]: inactive | Potency [7]: inactive | Potency [8]: inactive

Cc1cc(CCN2CCN(c3nsc4ccccc34)CC2)cc2c1NC(=O)CC2(C)C
Potency [1]: 11 µM (active) | Potency [2]: 30.6 µM (active) | Potency [4]: 30.6 µM (active) | Potency [5]: inactive | Potency [6]: 48.6 µM (active) | Potency [9]: 54.5 µM (active) | Potency [7]: inactive | Potency [8]: 21.7 µM (active) | Potency [10]: inactive

CC(C)(C)NC(=O)[C@@H]1C[C@@H]2CCCC[C@@H]2CN1C[C@@H](O)[C@H](Cc1ccccc1)NC(=O)[C@H](CC(N)=O)NC(=O)c1ccc2ccccc2n1
Potency [1]: 24.9 µM (active) | Potency [2]: 55.2 µM (active) | Potency [4]: 24.7 µM (active) | Potency [5]: inactive | Potency [6]: 31 µM (active) | Potency [9]: 24.7 µM (active) | Potency [8]: inactive | Potency [11]: 31 µM (active) | Potency [12]: 27.7 µM (active) | Potency [10]: inactive | Potency [13]: 27.7 µM (active)

O=C(O)c1cc(O)c2c(c1)C(=O)c1cccc(O)c1C2=O
Potency [1]: inactive | Potency [14]: inactive | Potency [5]: inactive | Potency [6]: inactive | Potency [7]: inactive | Potency [8]: inactive | Potency [13]: inactive

Oc1ccc(Cl)cc1Sc1cc(Cl)ccc1O
Potency [1]: 43.6 µM (active) | Potency [2]: 26.6 µM (active) | Potency [3]: inactive | Potency [4]: 30.6 µM (active) and 26.6 µM (active) | Potency [5]: inactive | Potency [7]: 68.5 µM (active) | Potency [8]: inactive | Potency [12]: 13.7 µM (active) and 10.6 µM (active) | Potency [10]: inactive

O=CC=C(c1ccccc1)c1ccccc1
Potency [1]: inactive | Potency [2]: inactive | Potency [4]: 27.5 µM (active) | Potency [5]: inactive | Potency [6]: inactive | Potency [9]: inactive | Potency [7]: inactive

O=[N+]([O-])c1cc([N+](=O)[O-])c2ccc(S(=O)(=O)O)cc2c1O
Potency [1]: inactive | Potency [14]: inactive | Potency [6]: 27.1 µM (active) | Potency [9]: 24.2 µM (active) | Potency [11]: 24.2 µM (active)

c1ccc(CSCc2ccccc2)cc1
Potency [1]: inactive | Potency [14]: inactive | Potency [6]: inactive | Potency [9]: inactive | Potency [7]: inactive | Potency [11]: inactive

CC1=C(/C=C/C(C)=C/C=C/C(C)=C/C=O)C(C)(C)CCC1
Potency [1]: 19.4 µM (active) | Potency [3]: 0.542 µM (active) | Potency [4]: 27.1 µM (active) | Potency [6]: 54.2 µM (active) | Potency [9]: 68.2 µM (active) | Potency [8]: 15.3 µM (active) | Potency [11]: 54.2 µM (active) | Potency [13]: 6.82 µM (active)

CC1=C(C(=O)OC(C)C)C(c2cccc([N+](=O)[O-])c2)C(C(=O)OC2CN(C(c3ccccc3)c3ccccc3)C2)=C(N)N1 (stereo unspecified)
Potency [1]: 13.4 µM (active) | Potency [2]: 23.7 µM (active) | Potency [4]: 29.8 µM (active) | Potency [5]: inactive | Potency [6]: 29.8 µM (active) | Potency [9]: 29.8 µM (active) | Potency [8]: inactive | Potency [11]: 29.8 µM (active) | Potency [12]: 26.6 µM (active)

N=C1N=C(N)c2ccccc21
Potency [1]: inactive | Potency [4]: 43.3 µM (active) | Potency [5]: inactive | Potency [6]: 48.6 µM (active) | Potency [9]: 54.5 µM (active) | Potency [7]: 17.2 µM (active) | Potency [8]: inactive

CCCCCCCCCCCC(=O)NCCCN(C)C
Potency [1]: 15.5 µM (active) | Potency [2]: 54.5 µM (active) | Potency [5]: inactive | Potency [6]: 61.1 µM (active) | Potency [8]: inactive | Potency [11]: 61.1 µM (active)

[O-][n+]1ccccc1SSc1cccc[n+]1[O-]
Potency [1]: 0.165 µM (active) | Potency [2]: 0.092 µM (active) | Potency [4]: 0.366 µM (active) | Potency [5]: 0.425 µM (active) | Potency [6]: 0.92 µM (active) | Potency [9]: 0.206 µM (active) | Potency [12]: 1.64 µM (active) | activation [10]: -33.7% [at 19 µM] | activation [13]: 15.2% [at 19 µM]

OCCN1CCN(CC/C=C2/c3ccccc3Sc3ccc(C(F)(F)F)cc32)CC1
Potency [1]: 19 µM (active) | Potency [2]: 26.6 µM (active) | outcome [15]: inactive | Potency [16]: inactive | Potency [17]: inactive | outcome [18]: inactive | Potency [5]: inactive | Potency [11]: 29.8 µM (active) | Potency [12]: 29.8 µM (active) | Potency [13]: inactive

COc1cccc(N)c1
Potency [1]: inactive | Potency [14]: inactive | Potency [6]: inactive | Potency [9]: inactive | Potency [7]: inactive | Potency [8]: inactive | Potency [11]: inactive | Potency [13]: inactive

OC1(c2ccc(Cl)c(C(F)(F)F)c2)CCN(CCCC(c2ccc(F)cc2)c2ccc(F)cc2)CC1
Potency [1]: 6.74 µM (active) | Potency [2]: 26.6 µM (active) | Potency [4]: 21.1 µM (active) | Potency [5]: inactive | Potency [6]: 23.7 µM (active) | Potency [9]: 13.3 µM (active) | Potency [7]: 13.3 µM (active) | Potency [8]: inactive | Potency [11]: 18.8 µM (active) | Potency [12]: 29.8 µM (active) | Potency [10]: inactive | Potency [13]: inactive

CCOc1nc2cccc(C(=O)OC(C)OC(=O)OC3CCCCC3)c2n1Cc1ccc(-c2ccccc2-c2nn[nH]n2)cc1 (stereo unspecified)
Potency [1]: 27.5 µM (active) | Potency [3]: inactive | Potency [4]: 54.4 µM (active) | Potency [5]: 56.4 µM (active) | Potency [6]: inactive | Potency [9]: inactive | Potency [7]: inactive | Potency [8]: inactive | Potency [11]: 43.2 µM (active) | Potency [12]: 54.4 µM (active) | Potency [10]: inactive | Potency [13]: inactive

CC/C(=C(\c1ccc(O)cc1)c1ccc(OCCN(C)C)cc1)c1ccccc1
Potency [1]: 21.9 µM (active) | Potency [2]: 68.7 µM (active) | Potency [4]: 68.7 µM (active) | Potency [5]: inactive | Potency [6]: 68.7 µM (active) | Potency [9]: 68.7 µM (active) | Potency [8]: inactive | Potency [11]: 48.7 µM (active)

CC[C@@]1(O)C(=O)OCc2c1cc1n(c2=O)Cc2c-1nc1ccccc1c2/C=N/OC(C)(C)C
Potency [1]: 0.848 µM (active) | Potency [14]: inactive | Potency [5]: inactive | Potency [7]: 0.0376 µM (active) | Potency [8]: inactive | Potency [12]: 4.73 µM (active) | Potency [13]: inactive

CN(C)c1ccc(SC#N)cc1
Potency [1]: inactive | Potency [2]: 9.69 µM (active) | Potency [3]: inactive | Potency [4]: inactive | Potency [6]: inactive | Potency [7]: 27.3 µM (active) | Potency [8]: inactive | Potency [11]: inactive
